Sampled rows, rich in hits. Any-hit rate of the full collection: about 4%.
Beta apoptosis: inhibitors of cytokine-induced beta cell apoptosis, primary screen, luminescence. INS-1E cytokine-induced death, ATP luminescence, 48 h; percent of positive-control rescue, neutral wells zero. protection from apoptosis, % (no concentration beside the values). 300,000 tested, 0.8% active. AID 435005, 2010;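 active = Every replicate reaches about 75%, or at least half do and their mean reaches it too, limit read from the data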;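 also: 0% = cytokine-treated negative control wells and 100% = positive control rescue; higher means more ATP so stronger rescue from cytokine killing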
Shn3 inh set2: reduction of Shn3 3'UTR firefly luciferase signal, primary screen, Schnurri-3 inhibitor project, cell-based, Clone20 osteoblasts, set 2. Clone20 osteoblast Shn3 3'UTR firefly luciferase, 24 h. 360,000 tested, 0.52% active. inhibition, % at 12.5 µM. AID 588674, 2011;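 active = mean inhibition of at least 75% with every replicate also reaching 75%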;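 also: 0% = median of neutral control wells and 100% = pilot-screen positive control compound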
CSC inhib: cancer stem cell viability inhibitors, primary screen, luminescence. cancer stem cell-like cells viability. inhibition, % at 7.5 µM. 300,000 tested, 1.1% active; in the data active = inhibition above about 75%; tested in HMLE shEcad cells
Mdm2 MdmX PPI: inhibitors of human Mdm2-MdmX association, primary screen, cell-based, luminescence, split luciferase, SaOS-2, uHTS; inhibition, % at 8 µM; 330,000 tested, 3% active; Protein Mdm4 (Homo sapiens) + E3 ubiquitin-protein ligase Mdm2 (Homo sapiens), …; SaOS-2 split-luciferase Mdm2/MdmX complementation;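 active = inhibition of at least 50% at 8 µM in the primary screen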
Target sequence (O15151 whole entry, looked up): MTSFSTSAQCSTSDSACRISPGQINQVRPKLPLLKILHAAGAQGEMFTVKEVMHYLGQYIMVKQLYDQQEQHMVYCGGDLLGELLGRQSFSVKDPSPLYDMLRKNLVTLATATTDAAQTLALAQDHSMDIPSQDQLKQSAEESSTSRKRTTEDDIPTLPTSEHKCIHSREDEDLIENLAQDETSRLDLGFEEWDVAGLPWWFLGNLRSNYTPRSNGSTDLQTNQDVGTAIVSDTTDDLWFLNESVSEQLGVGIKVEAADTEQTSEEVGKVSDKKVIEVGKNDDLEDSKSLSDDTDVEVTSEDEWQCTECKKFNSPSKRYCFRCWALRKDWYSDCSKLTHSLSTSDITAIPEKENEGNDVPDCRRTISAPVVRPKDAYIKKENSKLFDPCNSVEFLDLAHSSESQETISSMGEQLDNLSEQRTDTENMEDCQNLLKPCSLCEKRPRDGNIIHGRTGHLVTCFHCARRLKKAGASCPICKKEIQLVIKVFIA
Target sequence (Q00987 whole entry, looked up): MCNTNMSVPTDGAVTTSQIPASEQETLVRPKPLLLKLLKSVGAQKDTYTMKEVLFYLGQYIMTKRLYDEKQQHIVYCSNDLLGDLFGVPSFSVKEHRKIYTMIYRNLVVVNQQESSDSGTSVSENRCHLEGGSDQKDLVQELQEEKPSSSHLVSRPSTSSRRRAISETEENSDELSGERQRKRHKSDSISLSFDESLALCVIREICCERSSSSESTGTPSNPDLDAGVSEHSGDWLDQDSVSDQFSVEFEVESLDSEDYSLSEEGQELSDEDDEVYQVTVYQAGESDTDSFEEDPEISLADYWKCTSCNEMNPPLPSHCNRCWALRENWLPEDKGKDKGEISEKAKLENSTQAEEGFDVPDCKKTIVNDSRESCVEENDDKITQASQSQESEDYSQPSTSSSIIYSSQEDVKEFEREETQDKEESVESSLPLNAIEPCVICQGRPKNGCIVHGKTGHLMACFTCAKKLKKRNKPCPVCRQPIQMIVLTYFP
Gli-Sufu antag: Gli-Sufu pathway antagonists, primary screen, luciferase luminescence, Sufu-KO-LIGHT cells, uHTS; AID 588413, 2011; inhibition, % at 5 µM; Sufu-KO-LIGHT fibroblasts, Gli luciferase reporter luminescence; 340,000 tested, 0.74% active;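 active = inhibition above about 55%, limit read from the data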;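 also: 0% = DMSO-treated cells and 100% = wells with medium but no cells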
PAX8 reporter: inhibitors of PAX8-driven TPO luciferase reporter, primary screen, RMG-I cells, single concentration; SteadyGlo, 24 h; inhibition, % at 12.6 µM; 360,000 tested, 1.2% active;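 active = mean replicate inhibition at least 60% with every replicate also reaching 60%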;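 also: luciferase light reporting Pax8 driven TPO promoter activity; plate controls were median of neutral control wells for no effect and mitoxantrone controls for full effect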
Mdm2 MdmX conf: Mdm2-MdmX complex disruptors, retested hits, confirmation, luminescence, single concentration; Mdm2-MdmX binding, luminescent assay; inhibition, % at 8 µM; 10,000 tested, 55% active; shares compounds with Mdm2 MdmX PPI; in the data active = inhibition above about 40%
Full FLuc ctr: full-length luciferase signal inhibition, confirmation, counter-screen for Mdm2/MdmX interaction inhibitor project, cell-based, single concentration, SaOS-2; shares compounds with Mdm2 MdmX PPI; SaOS-2 full-length luciferase counterscreen, luminescence; inhibition, % at 8 µM; 6,200 tested, 77% active; AID 504607, 2011;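 active = mean inhibition at 8 µM reaching about 37%, which flags the compound as non-specific, limit read from the data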;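 also: p53-null SaOS-2 cells with luciferase driven by a doxycycline-inducible promoter; compound on cells about two nights before reading with doxycycline added after day one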
Active calls of the source: *; . = not tested or not shown.

SMILES | Beta apoptosis | Shn3 inh set2 | CSC inhib | Mdm2 MdmX PPI | Gli-Sufu antag | PAX8 reporter | Mdm2 MdmX conf | Full FLuc ctr
O=C(NNC(=O)c1cc2cc3ccccc3nc2s1)c1ccc(F)cc1 | 0 | 8 | -10 | 22 | 48 | . | . | .
Cc1[nH]nc(-c2ccc(OCc3cnn(-c4ccccc4)c3)c(C)c2O)c1Oc1ccccc1 | 7 | 18 | 9 | 56* | 11 | . | 51* | 53*
Cc1csc(NC(=O)CSc2nnc3c4ccccc4nc(C(C)(C)C)n23)n1 | . | 17 | . | 69* | 0 | . | 60* | 57*
O=C(C[C@@H]1C=C[C@H](NS(=O)(=O)c2ccc(F)cc2)[C@@H](CO)O1)NC1CCC1 | . | . | . | . | . | 10 | . | .
COc1cc(/C=C2/CCC/C(=C\c3cc(O)c(OC)c(Cl)c3)C2=O)cc(Cl)c1O | 9 | 45 | 119* | 95* | 5 | 81* | 80* | 52*
O=C(Nc1ccc(F)cc1)Nc1nnc(-c2ccncc2)s1 | 54 | -6 | 41 | 69* | 26 | . | 32 | .
CC(C)CCn1c(=O)c2ccccc2n2c(CCC(=O)NC3CCN(Cc4ccccc4)CC3)nnc12 | 2 | 13 | . | 77* | 10 | 11 | 58* | 49*
C[C@@H]1CN([C@H](C)CO)S(=O)(=O)c2ccc(-c3ccccc3)cc2O[C@@H]1CN(C)C | . | . | . | . | . | 16 | . | .
CC(C)COCC(CN(Cc1ccccc1)c1ccccc1)N1CCCC1 (stereo unspecified) | 6 | 54 | 10 | 60* | 6 | -8 | 34 | .
C[C@@H]1CN([C@H](C)CO)C(=O)c2cc(-c3ccccc3F)cnc2O[C@@H]1CN(C)Cc1cccc(F)c1 | . | . | . | . | . | -6 | . | .
CN1C(=O)c2cc(NC(=O)C3CC3)ccc2OC[C@@H]2O[C@H](CC(=O)NCc3ccccc3F)CC[C@H]21 | . | . | . | . | . | -22 | . | .
CC(=O)c1ccc(-c2ccc(C(=O)Nc3nc(-c4ccccn4)cs3)o2)cc1 | -10 | 37 | 26 | 91* | -63 | -20 | 86* | 40*
CO[C@@H]1CN(C)C(=O)c2cc(NC(=O)C3CCCC3)ccc2OC[C@@H](C)N(S(=O)(=O)c2ccc(Cl)cc2)C[C@H]1C | . | . | . | . | . | 46 | . | .
CCCCCCSc1cccc(-c2nc3cc(C)ccn3c2NCc2ccccc2)c1 | 10 | 18 | 63 | 18 | 10 | -32 | . | .
O=C(CN1CCCc2ccccc21)N/N=C/c1ccc(F)cc1F | -2 | 8 | -11 | -8 | -6 | 18 | . | .
CC(C)NC(=O)N[C@@H]1C=C[C@@H](CC(=O)NCCN2CCCC2)O[C@H]1CO | . | . | . | . | . | -14 | . | .
CSc1nc(Oc2ccc3ccccc3c2)c2ccccc2n1 | 6 | 22 | -5 | 55* | 19 | . | 7 | .
COc1ccc(C(=O)N2CCCC(CO)C2)cc1OC1CCN(C(C)C)CC1 (stereo unspecified) | . | 10 | . | . | . | -4 | . | .
Cc1cc(SCC(=O)Nc2ccc3[nH]c(=O)[nH]c3c2)nc2ccccc12 | -7 | 6 | 20 | 87* | -8 | 24 | -7 | .
Cc1ccc2sc(N(CCCN(C)C)C(=O)c3ccc(S(=O)(=O)N4CCc5ccccc5C4)cc3)nc2c1C | . | 38 | 15 | 98* | 23 | 43 | 75* | 51*
CCOC(=O)c1ccc2nc(Nc3nc4ccc(F)cc4s3)sc2c1 | -5 | 35 | 56 | 82* | 16 | 49 | 60* | 11
CN(Cc1ccccc1)C(=O)c1[nH]cnc1C(=O)NCCCCCNC(=O)OC(C)(C)C | -2 | 14 | -20 | 22 | 35 | 5 | . | .
O=C(Nc1ccccc1F)N[C@H]1CC[C@H](CCNS(=O)(=O)c2ccccc2)O[C@@H]1CO | . | . | . | . | . | 6 | . | .
O=C(O)CCS(=O)(=O)c1nc(-c2cccs2)cc(C(F)(F)F)n1 | -9 | -18 | 3 | 9 | 6 | . | . | .
O=C(c1cccc(N2CCCC2=O)c1)N1CCN(c2cccc(Cl)c2)CC1 | 16 | 7 | -23 | 57* | 7 | . | 68* | 48*
SMILES | Beta apoptosis | Shn3 inh set2 | CSC inhib | Mdm2 MdmX PPI | Gli-Sufu antag | PAX8 reporter | Mdm2 MdmX conf | Full FLuc ctr
CCOc1ccc(C(NC(=O)c2ccco2)c2ccc(OC)c(OC)c2)cc1 (stereo unspecified) | -7 | -9 | -26 | 17 | 3 | . | . | .
C[C@@H]1CCCCO[C@H](CN(C)C(=O)Nc2cccc3ccccc23)[C@H](C)CN([C@H](C)CO)C(=O)c2cc(NC(=O)Cc3ccccc3)ccc2O1 | . | . | . | . | . | 9 | . | .
C[C@@H]1CCCCO[C@@H](CN(C)Cc2ccc(C(F)(F)F)cc2)[C@@H](C)CN([C@@H](C)CO)C(=O)c2cc(NC(=O)Nc3ccc(C(F)(F)F)cc3)ccc2O1 | . | . | . | . | . | 8 | . | .
Cc1ccc(C)c(NC(=O)NC2CCCCCCC2)c1 | 4 | 16 | -10 | 11 | -8 | 3 | . | .
C[C@@H]1CN([C@@H](C)CO)C(=O)c2cc(NS(C)(=O)=O)ccc2O[C@@H](C)CCCCO[C@@H]1CN(C)Cc1ccc2c(c1)OCO2 | . | . | . | . | . | 3 | . | .
C[C@H]1CCCCO[C@@H](CN(C)C(=O)Nc2ccc(C(F)(F)F)cc2)[C@@H](C)CN([C@@H](C)CO)C(=O)c2cc(NC(=O)c3ccncc3)ccc2O1 | . | . | . | . | . | 46 | . | .
OC(CNCCc1ccccc1)COc1ccc(OCC(O)CNCCc2ccccc2)cc1 (stereo unspecified) | 3 | . | 14 | 99* | 5 | 14 | 76* | 47*
C[C@H]1CN([C@@H](C)CO)C(=O)c2cc(C3=CCCCC3)cnc2O[C@@H]1CN(C)Cc1ccccc1F | . | . | . | . | . | 13 | . | .
COc1cccc(-c2cnc3c(c2)C(=O)N([C@@H](C)CO)C[C@@H](C)[C@H](CN(C)Cc2ccc(C(=O)O)cc2)O3)c1 | . | . | . | . | . | -25 | . | .
COc1cc2c(cc1OC)C(c1cccs1)N(C(=O)C(C)C)CC2 (stereo unspecified) | -4 | 5 | 18 | -1 | 13 | . | . | .
COc1cccc(NC(=O)COC(=O)c2c3c(nc4ccccc24)CCC(C)C3)c1 (stereo unspecified) | 1 | 51 | 19 | 79* | 10 | . | 64* | 64*
CC(=O)Nc1ccc(NC(=O)CSc2nnnn2-c2ccc3c(c2)OCCO3)cc1 | 1 | -12 | 0 | 51* | -8 | -10 | 4 | .
C=CCn1c(=O)c(C(=O)Nc2cccnc2)c(O)c2ccccc21 | -2 | -11 | 30 | 68* | 3 | . | 3 | .
